This note sets out measurements from ChEMBL document CHEMBL1201862, “PubChem BioAssay data set” (2004).

In all, about 1,500 compounds went through this assay and about 140 (9.3%) were called active. This is one part of a sample in which actives are shown more often than they occur. The rule behind the calls is not given here.

This test is described as follows: AlphaScreen signal interference with preloaded methylated product, dose response, artefact control for NSD2 inhibitor project, biochemical, cherry-picked samples (AID 1053174).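 Note: actives lower the AlphaScreen signal from the preloaded product and count as artifacts.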
Consider `CCCCCCCSc1cc(OC)c(CCNC)cc1OC`, for which the AbsAC35 was 14.6 µM (active). The figure for `CC[n+]1c(-c2ccccc2)c2cc(N)ccc2c2ccc(N)cc21` is 21.9 µM (active); for `CCN(CC)c1ccc(CN2CC=C(c3ccc(F)cc3)CC2)cc1` it is 15.3 µM (active); for `CCCCN1C(=O)/C(=C/C=C/c2ccco2)C(=O)NC1=S` it is 10.6 µM (active).

For the compound `CN(C)c1ccc(/C=C/c2cc[n+](C)c3ccccc23)cc1`, the AbsAC35 is 10.6 µM (active). The figure for `OCC[n+]1c2ccccc2nc2ccc(N3CCOCC3)cc21` is 15.8 µM (active); for `CN(C)c1ccc(CN2CC=C(c3ccc(F)cc3)CC2)cc1` it is 15.5 µM (active). The figure for `N/C(=N\N=C/c1ccc(-c2ccc(O)c(C(=O)O)c2)o1)N[N+](=O)[O-]` is 19.7 µM (active). The figure for `CN(c1ccc(O)cc1)c1ccc([N+](=O)[O-])c2nonc12` is 15.7 µM (active).
